Experimental data: PubChem BioAssay AID504332 (National Center for Advancing Translational Sciences (NCATS), 2011)
Values joined by “and” are separate entries in the source; they are usually repeats but may differ in a detail not shown here. Equal entries are not always repeated. About 31,000 (8.9%) of roughly 350,000 compounds were called active. About 15% were inconclusive and are not listed. The call rests on the fitted dose curve; in most records, active means well fitted inhibition curve with a large enough effect; inconclusive means small, poorly fitted or top-dose-only effect; inactive means no such curve, though single readings can be large or run the other way. Shown is part of a subset that was picked to be rich in actives. More than one record can exist for a structure, and the calls need not agree.

Each compound was assayed against Histone-lysine N-methyltransferase EHMT2 (Homo sapiens) (UniProt Q96KQ7) (assay: qHTS Assay for Inhibitors of Histone Lysine Methyltransferase G9a). Details: G9a H3K9 monomethylation, AlphaScreen, 2 h; series mostly up to 102 µM; activity, negative = inhibition: at the top concentration.
Sequence of Histone-lysine N-methyltransferase EHMT2 (Homo sapiens) (Q96KQ7 913-1193 limits assumed): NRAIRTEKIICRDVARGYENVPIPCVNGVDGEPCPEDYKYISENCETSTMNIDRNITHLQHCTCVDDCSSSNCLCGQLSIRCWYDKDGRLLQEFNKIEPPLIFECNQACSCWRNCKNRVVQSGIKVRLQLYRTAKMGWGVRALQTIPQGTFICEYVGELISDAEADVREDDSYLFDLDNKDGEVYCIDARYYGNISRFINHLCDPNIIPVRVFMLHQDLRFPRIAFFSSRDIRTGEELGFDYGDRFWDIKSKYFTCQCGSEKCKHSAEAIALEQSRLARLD
Summary of the method: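 Using a bead-based AlphaScreen, monomethylated H3K9 product from 2 h room-temperature reactions (G9a 20 nM, peptide 500 nM, SAM 20 uM) was detected with 0.5 ug/mL rabbit anti-H3K9me1 antibody.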
Further: nearly all actives have a fitted effect of over 75% in size.
On the % scale 0 is the no-effect control and ±100 the full control effect; potency means the concentration at half of the fitted maximal effect.

Structure (SMILES)	Potency	activity, negative = inhibition
CCCOC(=O)C1C2c3ccccc3C(c3ccccc32)C1C(=O)O (configuration not stated)		-36.6% (inactive)
COC(=O)C1=C(c2ccc(F)cc2OCc2ccccc2)C[C@@H]2CC[C@H]1N2C(=O)NCc1ccc(C(C)(C)C)cc1		21.1% [at 2.33 µM] (inactive)
O=C1NC(=O)N(c2ccccc2)C(=O)/C1=C/c1ccc([N+](=O)[O-])s1	8.91 µM (active)	
COc1ccccc1N1CCN(C(CNC(=O)Oc2ccccc2)c2cccnc2)CC1 (configuration not stated)		4.58% (inactive)
O=C(O)c1ccccc1NC(=O)C1C2CCC(O2)C1C(=O)O (configuration not stated)		-2.22% [at 0.501 µM] (inactive)
C[N+]1(C)CCOC(O)(c2ccc(-c3ccc(C4(O)C[N+](C)(C)CCO4)cc3)cc2)C1 (configuration not stated)	inactive and 50.1 µM (active) and 20 µM (active)	
COC(=O)C1=C(c2ccc(Cl)c(C(F)(F)F)c2)C[C@@H]2CC[C@H]1N2C(=O)NC(C)C		11.8% [at 2.33 µM] (inactive)
COc1ccc(Br)cc1CNCCc1cccc(Cl)c1	20 µM (active)	
COc1ccc(C(=O)C2CN(C)CC2C(=O)c2ccc(OC)cc2)cc1 (configuration not stated)		-1.6% [at 59 µM] (inactive)
CCN(CC)P(=O)(Oc1cccc(C)c1)N(CC)CC		-21.3% (inactive)
COC(=O)C1=C(c2ccc(F)cc2OCc2ccccc2)C[C@@H]2CC[C@H]1N2C(=O)NCc1ccc(Cl)cc1		8.03% [at 2.33 µM] (inactive)
O=c1[nH]c(=O)n(CCc2ccc(F)cc2)c(O)c1/C=N/N1CCCCC1		-26.9% (inactive)
COc1ccc(CCn2c(O)c(C=NC3CC3)c(=O)[nH]c2=O)cc1OC		2.41% [at 59 µM] (inactive)
NC(=O)Cn1cc(C(=O)c2ccccc2F)c2ccccc21		24.1% (inactive)
CC[N+](CC)(CC)CCCCCCCCCC[N+](CC)(CC)CC		2.94% (inactive)
COP(=O)(NS(=O)(=O)c1ccccc1)OC		-8.09% (inactive)
COC(=O)C1=C(c2cccc(OCc3ccccc3)c2)C[C@@H]2CC[C@H]1N2C(=O)NNCc1ccccc1		2.91% [at 2.33 µM] (inactive)
COc1cccc(-c2nc3ccc(N4CCN(C)CC4)cc3[nH]2)c1	44.7 µM (active)	
Cc1ccc(-n2c(O)c(C=NCC3CCCO3)c(=O)[nH]c2=O)c(C)c1 (configuration not stated)		48.7% [at 12.7 µM] (inactive)
O=[N+]([O-])c1ccc(C2C3C(c4ccccc4)=NC4(CCCCC4)N32)cc1 (configuration not stated)		-20.1% (inactive)
O=C(c1cc(S(=O)(=O)N2CCOCC2)ccc1F)N1CCC2(CC1)OCCO2		-11% [at 12.7 µM] (inactive)
NCCc1ccc(S(=O)(=O)F)cc1		inactive
CNC(=O)Nc1ccc(C(O)(C(=O)OC)C(F)(F)F)cc1 (configuration not stated)		5.46% (inactive)
ClC(Cl)(Cl)c1ccccc1		-20.6% [at 0.501 µM] (inactive)

Structure (SMILES)	Potency	activity, negative = inhibition
COc1ccc(C2CC(c3cccs3)=NN2c2nc(C)c(C(C)=O)s2)cc1OC (configuration not stated)		25.5% (inactive)
Cc1nc2nc(C)c(CCC(=O)N3CCC4(CC3)OCCO4)c(C)n2n1		2.74% [at 59 µM] (inactive)
COc1ccc(C2N3CC(C)(C)CN23)cc1 (configuration not stated)		12% [at 59 µM] (inactive)
NCC(O)c1ccc(O)cc1 (configuration not stated)		-5.15% [at 2.33 µM] (inactive) and 25.4% [at 12.7 µM] (inactive)
COc1ccc(-c2nn(CCC#N)cc2C(=O)O)cc1		-18.2% (inactive)
Cc1ccc(-c2nc3ccccc3c(=O)n2-c2ccc(Br)cn2)cc1		8.78% (inactive)
O=C(Cc1ccccc1)N1CCN(C2CCCCCC2)CC1	31.6 µM (active)	
N=c1ccccn1Cc1ccccc1		-31.1% (inactive)
CSC1=NP(=S)(SC)N(C)c2nc3n(c21)CCC3 (configuration not stated)		-0.587% (inactive)
OC(Cn1c2ccccc2c2ccccc21)C[n+]1ccccc1 (configuration not stated)		18.9% (inactive)
Nc1ccc([N+](=O)[O-])cc1		6.3% [at 0.501 µM] (inactive)
C[N+]12CN3CN(CN(C3)C1)C2	1.12 µM (active)	
O=C(CSC1c2ccccc2-c2ccccc21)N/N=C/c1ccccc1		3.19% (inactive)
COc1cccc(N2C(=O)NC(=O)/C(=C\c3ccc([N+](=O)[O-])s3)C2=O)c1	7.94 µM (active)	
CCCCCCCCCCCCn1ccc(=N)cc1		-31.1% (inactive)
CCOC(=O)CC1=C(C(=O)OCC)C2(C(=O)N1)C(C(=O)OC)=C(N)Oc1ccccc12 (configuration not stated)		0.286% [at 59 µM] (inactive)
CN1CCC(N(C)Cc2cccnc2)CC1	3.16 µM (active)	
CCOC(=O)C(O)(c1ccc(N)c(OC)c1)C(F)(F)F (configuration not stated)		-7.69% [at 2.33 µM] (inactive)
CC[C@]1(C)CC(=O)NC1=O		-2.16% [at 12.7 µM] (inactive)
CCOC(=O)C1=C(C)OC(N)=C(C(=O)OC)C12C(=O)Nc1ccc(Br)cc12 (configuration not stated)		8.25% [at 2.33 µM] (inactive)
CCOC(=O)c1c(-c2ccccc2)oc2ccc(OC(=O)N(C)C)cc12		6.28% [at 12.7 µM] (inactive)
c1ccc(Cc2nn3c(Cn4cnc5ccccc54)nnc3s2)cc1	3.16 µM (active)	
Cc1ccc(C2CN(C)CC2C(=O)c2ccc(F)cc2)cc1 (configuration not stated)		7.75% (inactive)
